The values that follow come from PubChem BioAssay (NCI).

SMILES strings stand for the structures. Compounds without any hit were thinned out: in the full panel of roughly 83,000, 20% have a hit.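 For each line, cells grew in 96-well plates with the test compound present at a single concentration for 48 hours.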 Values without a mark were called inactive. Calls of active or inactive are those of the source. The calls were made as follows: active = growth percent below 10; inactive = the rest.

Among the test systems are SK-MEL-2 melanoma; EKVX NSCLC; SN12C renal; UO-31 renal; TK-10 renal; ACHN renal; CAKI-1 renal; A498 renal; CCRF-CEM leukemia; MOLT-4 leukemia; SR leukemia; RPMI-8226 leukemia; OVCAR-8 ovarian; OVCAR-4 ovarian; SK-OV-3 ovarian; IGROV1 ovarian; OVCAR-3 ovarian; HS 578T breast; NCI/ADR-RES ovarian; OVCAR-5 ovarian.
Assay in all cases: NCI-60 one-dose screen, 48 h (100 = growth as untreated, 0 = no growth, -100 = all killed)
What all share (conditions): 10 µM unless noted

`CCOC(=O)C1OC2(CCCC2)OC1C(=O)OCC` (centres undefined): the growth is 94.9% with SK-MEL-2 melanoma; 108% in the assay on EKVX NSCLC; 101% with SN12C renal; 83% with UO-31 renal; 102% in the assay with TK-10 renal; 109% in the assay with ACHN renal. Further, the growth in the assay on CAKI-1 renal is 102%; with A498 renal, 107%; with CCRF-CEM leukemia, 86.3%; in the assay with MOLT-4 leukemia, 92.2%; in the assay with SR leukemia it was 104%; in the assay with RPMI-8226 leukemia, 84.8%. Also, the growth with OVCAR-8 ovarian was 108%; in the assay with OVCAR-4 ovarian, 118%; with SK-OV-3 ovarian, 105%; in the assay with IGROV1 ovarian, 96.6%; with OVCAR-3 ovarian it was 122%; in the assay with HS 578T breast, 105%. In the assay on NCI/ADR-RES ovarian, the growth was 117%.
`CC1(C)OC2OC3C(CN)OC(c4ccccc4)OC3C2O1` (centres undefined): the growth is 103% in the assay on SK-MEL-2 melanoma; 103% in the assay with EKVX NSCLC; 103% with SN12C renal; 103% with UO-31 renal; 104% with TK-10 renal; 103% in the assay with ACHN renal. The growth is 92.5% in the assay on CAKI-1 renal; 96.8% in the assay on A498 renal; 104% with CCRF-CEM leukemia; 5.53% (active) in the assay with MOLT-4 leukemia; 96.2% in the assay on SR leukemia; 103% in the assay on OVCAR-8 ovarian. Moreover, the growth with OVCAR-5 ovarian was 104%; with OVCAR-4 ovarian it was 111%; in the assay with SK-OV-3 ovarian, 104%; with IGROV1 ovarian, 121%; with OVCAR-3 ovarian, 105%; in the assay on HS 578T breast, 118%. The growth in the assay with NCI/ADR-RES ovarian was 100%.
Take `Cc1c(C(N)=O)sc2ncn(CC(=O)NN=C3CCCCC3)c(=O)c12`: the growth with SK-MEL-2 melanoma is 5.33% (active); with EKVX NSCLC, 96.6%; with SN12C renal, 96.3%; in the assay on UO-31 renal, 124%; in the assay on TK-10 renal, 106%; in the assay on ACHN renal it was 109%. For the same compound, the growth with CAKI-1 renal was 132%; with A498 renal, 111%; in the assay on CCRF-CEM leukemia, 113%; with MOLT-4 leukemia, 109%; with SR leukemia, 82.9%; with OVCAR-8 ovarian, 110%. Further, the growth with OVCAR-5 ovarian was 104%; in the assay with OVCAR-4 ovarian it was 110%; in the assay with SK-OV-3 ovarian it was 110%; in the assay on OVCAR-3 ovarian, 107%; in the assay with HS 578T breast, 108%; in the assay with NCI/ADR-RES ovarian, 100%.
In the case of `O=C(O/C(=C/c1ccccc1)C(F)(F)F)c1ccccc1`, the growth in the assay with SK-MEL-2 melanoma was 103%; with EKVX NSCLC, 103%; in the assay on SN12C renal it was 99.3%; in the assay with UO-31 renal it was 102%; in the assay on TK-10 renal it was 103%; with ACHN renal, 110%. Besides, the growth was 99% in the assay on CAKI-1 renal; 88.7% in the assay on A498 renal; 106% in the assay with CCRF-CEM leukemia; 7.51% (active) in the assay with MOLT-4 leukemia; 69.6% with SR leukemia; 101% with OVCAR-8 ovarian. The growth in the assay on OVCAR-5 ovarian is 101%; in the assay on OVCAR-4 ovarian, 103%; in the assay on SK-OV-3 ovarian, 111%; in the assay on IGROV1 ovarian it was 120%; in the assay with OVCAR-3 ovarian, 103%; in the assay with HS 578T breast, 116%. Moreover, the growth in the assay on NCI/ADR-RES ovarian is 103%.
Take `Cn1cnc([N+](=O)[O-])c1S(=O)(=O)Oc1cccc2ccccc12`: the growth in the assay with SK-MEL-2 melanoma was 85%; in the assay with EKVX NSCLC, 97.1%; in the assay on SN12C renal it was 79.2%; in the assay on UO-31 renal it was -31% (active); in the assay on TK-10 renal, 96.3%; in the assay with ACHN renal, 4.28% (active). Moreover, the growth was -20.9% (active) in the assay with CAKI-1 renal; 97.6% in the assay with A498 renal; -1.53% (active) in the assay with CCRF-CEM leukemia; 32.8% with MOLT-4 leukemia; 17.5% in the assay on SR leukemia; 73.3% in the assay on OVCAR-8 ovarian. Moreover, the growth with OVCAR-5 ovarian is 82.3%; in the assay on OVCAR-4 ovarian it was 81.3%; in the assay with SK-OV-3 ovarian, 95.8%; in the assay on IGROV1 ovarian, 36.9%; with OVCAR-3 ovarian it was -73% (active); with HS 578T breast, 99.7%. Moreover, the growth in the assay on NCI/ADR-RES ovarian was 57.6%.
Turning to `CC(NC(=O)c1ccccc1)C(=O)Nc1ccccc1` (centres undefined), the growth was 104% in the assay with SK-MEL-2 melanoma; 105% with EKVX NSCLC; 109% in the assay on SN12C renal; 94.9% with UO-31 renal; 103% in the assay with TK-10 renal; 103% with ACHN renal. In addition, the growth in the assay with CAKI-1 renal is 107%; with A498 renal, 103%; with CCRF-CEM leukemia, 90.4%; in the assay with MOLT-4 leukemia, 101%; in the assay with SR leukemia it was 89.9%; in the assay with OVCAR-8 ovarian it was 103%. Besides, the growth in the assay on OVCAR-5 ovarian is 107%; with OVCAR-4 ovarian, 114%; with SK-OV-3 ovarian, 113%; with IGROV1 ovarian, 128%; in the assay with OVCAR-3 ovarian it was 135%; in the assay with HS 578T breast, 114%. In addition, the growth with NCI/ADR-RES ovarian is 108%.
Turning to `CC(C)c1ccc(-c2cnc3nonc3n2)cc1`, the growth is 76.4% with SK-MEL-2 melanoma; 71.9% with EKVX NSCLC; 26.2% in the assay on SN12C renal; 41.3% in the assay on UO-31 renal; 47.5% with TK-10 renal; 51.3% with ACHN renal. Also, the growth with CAKI-1 renal was 60.7%; with A498 renal it was 61.8%; with CCRF-CEM leukemia, 1.81% (active); with MOLT-4 leukemia, -12.1% (active); with SR leukemia it was 6.91% (active); in the assay on OVCAR-8 ovarian it was 36.6%. The growth in the assay on OVCAR-5 ovarian was 37.6%; with OVCAR-4 ovarian, 59.5%; in the assay with SK-OV-3 ovarian, 82.4%; in the assay with IGROV1 ovarian, 54.4%; in the assay with OVCAR-3 ovarian, 15.6%; with HS 578T breast it was 77.6%. In addition, in the assay on NCI/ADR-RES ovarian, the growth is 19.9%.
As to `COc1ccccc1/C=N\Nc1ccc([N+](=O)[O-])cn1`, the growth is 102% with SK-MEL-2 melanoma; 92.8% in the assay on EKVX NSCLC; 109% with SN12C renal; 90.8% with UO-31 renal; 111% in the assay with TK-10 renal; 109% with ACHN renal. For the same compound, the growth in the assay on CAKI-1 renal was 90.4%; in the assay on A498 renal, 106%; in the assay with CCRF-CEM leukemia it was 106%; with MOLT-4 leukemia, 103%; with SR leukemia, 104%; in the assay with OVCAR-8 ovarian, 106%. Moreover, the growth in the assay with OVCAR-5 ovarian was 108%; in the assay on OVCAR-4 ovarian it was 115%; in the assay on SK-OV-3 ovarian, 108%; in the assay with IGROV1 ovarian, 102%; in the assay with OVCAR-3 ovarian, 117%; with HS 578T breast, 124%. Moreover, the growth in the assay on NCI/ADR-RES ovarian was 107%.
On to `CCCCCCCCCCCCCCCC1=NC(C)(C)CN1C(C)C`, for which the growth in the assay with SK-MEL-2 melanoma was -67.9% (active); with EKVX NSCLC, 5.51% (active); in the assay with SN12C renal, -36.3% (active); in the assay on UO-31 renal it was -57.5% (active); with TK-10 renal, -74.2% (active); in the assay with ACHN renal it was -58.3% (active). In addition, the growth in the assay on CAKI-1 renal was -45.4% (active); in the assay with A498 renal, 63.4%; in the assay with CCRF-CEM leukemia, -56.3% (active); in the assay with MOLT-4 leukemia, -59.8% (active); in the assay on SR leukemia it was -49.7% (active); with OVCAR-8 ovarian it was -16.8% (active). Besides, the growth with OVCAR-5 ovarian was 56.2%; with OVCAR-4 ovarian it was 24.3%; in the assay on SK-OV-3 ovarian, -6.62% (active); in the assay on IGROV1 ovarian it was -32.9% (active); with OVCAR-3 ovarian, -43.2% (active); with HS 578T breast it was -31.6% (active). For the same compound, the growth with NCI/ADR-RES ovarian was -22% (active).
In the case of `CSc1nc(N)c2[nH]c(-c3cc4ccccc4[nH]c3=O)nc2n1`, the growth is 74.2% in the assay on SK-MEL-2 melanoma; 103% in the assay on EKVX NSCLC; 85.1% in the assay with SN12C renal; 57.3% in the assay with UO-31 renal; 106% in the assay on TK-10 renal; 61.1% in the assay on ACHN renal. For the same compound, the growth with CAKI-1 renal is 68.9%; with A498 renal it was 92.4%; in the assay with CCRF-CEM leukemia it was 91.6%; in the assay with MOLT-4 leukemia it was 79.8%; in the assay with RPMI-8226 leukemia, 85.1%; in the assay with OVCAR-8 ovarian it was 90.2%. In addition, the growth was 119% in the assay on OVCAR-5 ovarian; 83.7% in the assay on OVCAR-4 ovarian; 66.1% in the assay with SK-OV-3 ovarian; 61.5% in the assay on IGROV1 ovarian; 119% in the assay on OVCAR-3 ovarian; 94.6% with HS 578T breast. Besides, the growth in the assay with NCI/ADR-RES ovarian was 94.8%.
As for `O=c1c2cc(Br)cc(Br)c2nc(-c2ccc(Cl)cc2)n1/N=C/c1cccc(F)c1`, the growth in the assay with SK-MEL-2 melanoma is 59.8%; in the assay on EKVX NSCLC, 59.2%; in the assay on SN12C renal it was 53.5%; in the assay on UO-31 renal, 19.7%; with TK-10 renal it was 22.3%; in the assay on ACHN renal, 10.8%. Further, the growth in the assay on CAKI-1 renal was 14.5%; with A498 renal it was 101%; with CCRF-CEM leukemia, 48.8%; with MOLT-4 leukemia, 64.8%; with SR leukemia, 62.7%; with OVCAR-8 ovarian, 29.4%. Besides, the growth was 61% with OVCAR-5 ovarian; -11% (active) in the assay with OVCAR-4 ovarian; 52% in the assay on SK-OV-3 ovarian; 33.1% in the assay with IGROV1 ovarian; 49.8% in the assay on OVCAR-3 ovarian; 35.2% with HS 578T breast. In addition, in the assay on NCI/ADR-RES ovarian, the growth is 40.3%.
In the case of `CCCCSc1ncnc2c1ncn2C1CCCCO1` (centres undefined), the growth in the assay on SK-MEL-2 melanoma was 104%; in the assay with EKVX NSCLC it was 115%; in the assay with SN12C renal it was 103%; in the assay with UO-31 renal it was 91.2%; with TK-10 renal, 109%; in the assay on ACHN renal, 110%. Besides, the growth was 110% in the assay with CAKI-1 renal; 94.6% in the assay on A498 renal; 99.6% in the assay on CCRF-CEM leukemia; 96.9% in the assay on MOLT-4 leukemia; 90.5% with SR leukemia; 105% with OVCAR-8 ovarian. The growth in the assay with OVCAR-4 ovarian was 108%; with SK-OV-3 ovarian, 106%; in the assay on IGROV1 ovarian, 106%; in the assay with OVCAR-3 ovarian it was 109%; in the assay on HS 578T breast, 110%; with NCI/ADR-RES ovarian, 102%.
Take `O=C(Cc1ccc([N+](=O)[O-])cc1)Oc1ccccc1`: the growth in the assay with SK-MEL-2 melanoma is 102%; in the assay on EKVX NSCLC, 128%; in the assay on SN12C renal it was 106%; in the assay with UO-31 renal it was 77%; in the assay on TK-10 renal, 104%; with ACHN renal it was 110%. The growth is 117% with CAKI-1 renal; 107% in the assay with A498 renal; 99.3% in the assay on CCRF-CEM leukemia; 108% in the assay on MOLT-4 leukemia; 96.7% in the assay with SR leukemia; 107% with OVCAR-8 ovarian. Also, the growth in the assay on OVCAR-4 ovarian was 111%; with SK-OV-3 ovarian, 110%; with IGROV1 ovarian, 123%; in the assay with OVCAR-3 ovarian, 119%; with HS 578T breast, 109%; with NCI/ADR-RES ovarian it was 113%.
